The nature of experiment [1]: qHTS RealTime-Glo MT Cell Viability Assay in HepG2 cells - 32 hour (AID 1224877). Further: nearly all actives have a fitted effect of over 55% in size. The conditions noted are these: RealTime-Glo luminescence; series mostly up to 76.8 µM. The procedure, abridged:
(§1)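 Real-time, nonlytic viability: 600 HepG2 cells/well mixed with NanoLuc enzyme plus prosubstrate; 5 h settle, compound (DMSO) added by pintool; luminescence monitored over 40 h at 37 C.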

Experiment [2] is described as follows: A CellTox Green Cytotoxicity Assay to monitor cytotoxicity in HepG2 cells - 40 hour (AID 1224879). Further: nearly all actives have a fitted effect of over 40% in size. Further: potency means the concentration at half of the fitted maximal effect. The conditions noted are these: CellTox Green fluorescence; series mostly up to 76.8 µM. The method, boiled down:
(§2)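 Real-time, homogeneous cytotoxicity readout: dead-cell DNA staining by CellTox Green in HepG2 monolayers, fluorescence measured at timed intervals up to 40 h of continuous compound exposure.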

The nature of experiment [3]: qHTS RealTime-Glo MT Cell Viability Assay in HEK293 cells - 0 hour (AID 1224880). Further: top concentration of the series differs between compounds; nearly all actives have a fitted effect of over 45% in size. The note with it: RealTime-Glo luminescence; series mostly up to 76.8 µM. The procedure, abridged:
(§3)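 Nonlytic bioluminescent viability monitoring. HEK293 at 600 cells/well with reagent; 5 h settle; compound transfer by pintool; plates held at 37 C and read at set time points.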
For orientation: In qHTS, concentration-response curves come from the screen itself.

Experiment [4] can be described thus: A CellTox Green Cytotoxicity Assay to monitor cytotoxicity in HEK293 cells - 32 hour (AID 1224881). Further: nearly all actives have a fitted effect of over 40% in size. The note with it: CellTox Green fluorescence; series mostly up to 76.8 µM. The procedure, abridged: (§4)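 Cytotoxicity was tracked continuously in HEK293 cells by a DNA-binding dye excluded from viable cells. Compounds were transferred in DMSO 5 h after seeding; fluorescence was recorded at intervals up to 40 h.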

Experiment [5] in a line: A CellTox Green Cytotoxicity Assay to monitor cytotoxicity in HepG2 cells - 0 hour (AID 1224882). Further: nearly all actives have a fitted effect of over 35% in size. The conditions noted are these: CellTox Green fluorescence; series mostly up to 76.8 µM. The method, boiled down:
as §2

The nature of experiment [6]: qHTS RealTime-Glo MT Cell Viability Assay in HepG2 cells - 16 hour (AID 1224885). Further: nearly all actives have a fitted effect of over 50% in size. The conditions noted are these: RealTime-Glo luminescence; series mostly up to 76.8 µM. The procedure, abridged: as §1
Experiment [7] can be described thus: qHTS RealTime-Glo MT Cell Viability Assay in HEK293 cells - 24 hour (AID 1224886). Further: top concentration of the series differs between compounds; nearly all actives have a fitted effect of over 50% in size. The note with it: RealTime-Glo luminescence; series mostly up to 76.8 µM. The method, boiled down: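 Cells + reagent dispensed (600 cells/well, HEK293) → 5 h at 37 C/5% CO2 → 23 nL compound in DMSO pinned → 40 h at 37 C → luminescence read at 0, 8, 16, 24, 32, 40 h.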
Experiment [8] can be described thus: A CellTox Green Cytotoxicity Assay to monitor cytotoxicity in HEK293 cells - 16 hour (AID 1224888). Further: nearly all actives have a fitted effect of over 35% in size. The note with it: CellTox Green fluorescence; series mostly up to 76.8 µM. The procedure, abridged:
as §4

The nature of experiment [9]: qHTS RealTime-Glo MT Cell Viability Assay in HepG2 cells - 0 hour (AID 1224889). Further: nearly all actives have a fitted effect of over 50% in size. The note with it: RealTime-Glo luminescence; series mostly up to 76.8 µM. The procedure, abridged:
as §1

Experiment [10] in a line: qHTS assay to identify small molecule antagonists of the estrogen receptor alpha (ER-alpha) signaling pathway using the BG1 cell line in the presence of 0.1 nM 17-beta-estradiol - cell viability counter screen (AID 1259241). Further: nearly all actives have a fitted effect of over 40% in size. The conditions noted are these: VM7Luc4E2 (BG1) viability, CellTiter-Fluor protease, 22 h, 0.1 nM estradiol agonist added; series mostly up to 92.4 µM. The method, boiled down: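 Estradiol-stimulated (0.1 nM) VM7Luc4E2 cells exposed to compounds 22 hr; viability measured by fluorescence of cleaved CellTiter-Fluor substrate after 30 min.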

Experiment [11] can be described thus: qHTS assay to identify small molecule antagonists of the androgen receptor (AR) signaling pathway using the MDA cell line in the presence of 0.5 nM R1881 - cell viability counter screen (AID 1259242). Further: nearly all actives have a fitted effect of over 45% in size. The conditions noted are these: MDA-kb2 viability, CellTiter-Fluor protease fluorescence, 16 h; series mostly up to 92.4 µM. The procedure, abridged:
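Cytotoxicity toward MDA-kb2 cells is measured by CellTiter-Fluor live-cell protease fluorescence after 16 hr compound exposure at 37C in the presence of 0.5 nM R1881 stimulator.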

The target of experiment [12] is Estrogen receptor (Homo sapiens) (UniProt P03372). The experiment is described as follows: qHTS assay to identify small molecule antagonists of the estrogen receptor alpha (ER-alpha) signaling pathway using the BG1 cell line in the presence of 0.1 nM 17-beta-estradiol (AID 1259244). Further: nearly all actives have a fitted effect of over 50% in size. The conditions noted are these: VM7Luc4E2 (BG1) ERE-luciferase, antagonist mode, 0.1 nM E2, 22 h; series mostly up to 92.4 µM. The method, boiled down: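 After 5 days in hormone-depleted medium (charcoal-stripped serum, no phenol red), VM7Luc4E2 cells were seeded, incubated 24 h, then co-treated with compound and 0.1 nM (final) estradiol for 22 h before luminescence detection.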

The nature of experiment [13]: A CellTox Green Cytotoxicity Assay to monitor cytotoxicity in HepG2 cells - 16 hour (AID 1224876). Further: nearly all actives have a fitted effect of over 45% in size. The note with it: CellTox Green fluorescence; series mostly up to 76.8 µM. The procedure, abridged: as §2
Experiment [14] in a line: A CellTox Green Cytotoxicity Assay to monitor cytotoxicity in HepG2 cells - 24 hour (AID 1224878). Further: nearly all actives have a fitted effect of over 45% in size. The note with it: CellTox Green fluorescence; series mostly up to 76.8 µM. The method, boiled down: as §2
Experiment [15] can be described thus: A CellTox Green Cytotoxicity Assay to monitor cytotoxicity in HepG2 cells - 32 hour (AID 1224883). Further: nearly all actives have a fitted effect of over 50% in size. The note with it: CellTox Green fluorescence; series mostly up to 76.8 µM. The method, boiled down:
as §2

Experiment [16] is described as follows: A CellTox Green Cytotoxicity Assay to monitor cytotoxicity in HEK293 cells - 8 hour (AID 1224884). Further: nearly all actives have a fitted effect of over 35% in size. The note with it: CellTox Green fluorescence; series mostly up to 76.8 µM. The procedure, abridged:
as §4

Experiment [17] can be described thus: qHTS RealTime-Glo MT Cell Viability Assay in HEK293 cells - 8 hour (AID 1224887). The note with it: RealTime-Glo luminescence; series mostly up to 76.8 µM. The method, boiled down: as §3
Experiment [18] in a line: A CellTox Green Cytotoxicity Assay to monitor cytotoxicity in HepG2 cells - 8 hour (AID 1224890). Further: nearly all actives have a fitted effect of over 45% in size. The conditions noted are these: CellTox Green fluorescence; series mostly up to 76.8 µM. The procedure, abridged:
as §2

Experiment [19] deals with Androgen receptor (Homo sapiens) (UniProt P10275). The experiment can be described thus: qHTS assay to identify small molecule antagonists of the androgen receptor (AR) signaling pathway using the MDA cell line in the presence of 0.5 nM R1881 (AID 1259243). Further: nearly all actives have a fitted effect of over 50% in size. The note with it: MDA-kb2 MMTV-luciferase, R1881 0.5 nM, 16 h; series mostly up to 92.4 µM. The procedure, abridged:
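Steps: seed MDA-kb2 cells, incubate 5 hr at 37C; pin-transfer compounds in DMSO; add R1881 to 0.5 nM final; incubate 16 hr; add ONE-Glo, wait 30 min at room temperature; read luminescence.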

Experiment [20] is described as follows: qHTS assay to identify small molecule phospholipidosis (PLD) inducers (AID 1259344; active means well fitted curve in the direction sought with a large enough effect; an effect the other way counts as inactive or inconclusive). The note with it: HepG2 phospholipidosis, LipidTOX Red imaging, 24 h; series mostly up to 38.3 µM. The procedure, abridged: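 Phospholipidosis is scored by imaging LipidTOX-stained pits in HepG2 cells exposed to compound for 24 h at 37 C; pit counts and integrated intensities per well and per cell serve as outputs.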

The structures appear in SMILES notation. Results filed as inconclusive are left out. Active and inactive are the calls of the source. Unless noted, the call rests on the fitted dose curve; in most records, active means well fitted curve in the direction sought with a large enough effect in the repeat runs; inconclusive means weak or mixed curves; inactive means no such curve, though single readings can be large; an effect the other way counts as inactive or inconclusive.

Estrogen receptor (Homo sapiens), sequence (P03372 whole entry, looked up): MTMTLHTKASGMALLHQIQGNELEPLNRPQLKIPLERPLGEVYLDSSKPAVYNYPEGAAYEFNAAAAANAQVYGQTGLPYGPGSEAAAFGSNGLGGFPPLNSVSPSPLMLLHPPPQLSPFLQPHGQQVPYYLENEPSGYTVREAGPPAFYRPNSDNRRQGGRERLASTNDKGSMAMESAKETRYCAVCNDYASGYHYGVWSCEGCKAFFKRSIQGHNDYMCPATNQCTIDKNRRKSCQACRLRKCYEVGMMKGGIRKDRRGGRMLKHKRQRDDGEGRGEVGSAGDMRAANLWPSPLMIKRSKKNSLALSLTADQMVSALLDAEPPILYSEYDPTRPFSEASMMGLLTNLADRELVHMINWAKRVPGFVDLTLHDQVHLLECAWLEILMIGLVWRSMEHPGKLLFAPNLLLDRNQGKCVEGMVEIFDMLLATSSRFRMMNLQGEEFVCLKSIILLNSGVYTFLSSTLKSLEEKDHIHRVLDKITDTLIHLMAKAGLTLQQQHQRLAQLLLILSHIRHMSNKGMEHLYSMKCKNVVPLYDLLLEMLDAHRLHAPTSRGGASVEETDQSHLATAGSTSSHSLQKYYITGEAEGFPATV
Androgen receptor (Homo sapiens), sequence (P10275 whole entry, looked up): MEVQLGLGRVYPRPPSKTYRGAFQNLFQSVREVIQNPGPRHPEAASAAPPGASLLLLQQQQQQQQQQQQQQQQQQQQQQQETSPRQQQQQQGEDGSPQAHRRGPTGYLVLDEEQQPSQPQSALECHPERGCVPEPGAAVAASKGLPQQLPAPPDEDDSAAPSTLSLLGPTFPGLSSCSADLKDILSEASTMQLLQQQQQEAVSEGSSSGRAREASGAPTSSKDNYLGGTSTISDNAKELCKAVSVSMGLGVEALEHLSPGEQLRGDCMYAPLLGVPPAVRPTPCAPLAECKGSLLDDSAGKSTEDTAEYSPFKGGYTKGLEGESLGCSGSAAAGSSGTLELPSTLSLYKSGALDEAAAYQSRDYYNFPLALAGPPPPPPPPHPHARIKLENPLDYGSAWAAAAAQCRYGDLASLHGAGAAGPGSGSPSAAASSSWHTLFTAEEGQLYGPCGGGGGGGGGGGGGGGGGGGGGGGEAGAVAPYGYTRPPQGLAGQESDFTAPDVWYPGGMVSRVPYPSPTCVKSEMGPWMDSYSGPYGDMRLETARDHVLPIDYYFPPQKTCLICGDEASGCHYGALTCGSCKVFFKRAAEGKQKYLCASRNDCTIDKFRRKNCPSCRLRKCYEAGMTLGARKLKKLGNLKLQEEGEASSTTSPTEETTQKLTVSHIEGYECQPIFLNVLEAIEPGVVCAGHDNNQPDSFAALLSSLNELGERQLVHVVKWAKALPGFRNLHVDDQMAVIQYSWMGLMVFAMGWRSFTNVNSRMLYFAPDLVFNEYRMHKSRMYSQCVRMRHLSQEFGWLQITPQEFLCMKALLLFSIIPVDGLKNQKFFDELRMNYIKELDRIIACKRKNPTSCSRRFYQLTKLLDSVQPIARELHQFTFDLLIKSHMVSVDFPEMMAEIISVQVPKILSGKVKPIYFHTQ

Consider `CC/C=C\CCOC(=O)c1ccccc1O`, for which the molecule was classed as inactive in [1], in experiment [6], in experiment [10], in [11] and in [12]. Further, the Potency in experiment [2] is 21.9 µM (active). Further, the Potency result in experiment [3], in [4], in experiment [5], in experiment [7], in experiment [8] and in experiment [9] was “inactive” each time.

Consider `CC(=O)OC1CCCCC1C(C)(C)C` (centres undefined), for which the Potency result in [13], in experiment [14], in [3], in [4], in [5] and in experiment [15] was “inactive” in each case. For the same molecule, the Potency entry in experiment [16], in [7], in experiment [17], in experiment [8], in [9] and in experiment [18] was “inactive” throughout. The Potency entry in experiment [19] is “inactive”. Moreover, the result in experiment [6], in experiment [10], in experiment [11] and in experiment [12] was inactive.

For `C=CC(=O)OCC1CCCO1` (centres undefined), the Potency entry in experiment [13], in experiment [14], in experiment [2], in experiment [3], in experiment [4] and in experiment [5] was “inactive” throughout. Also, the Potency entry in [15], in experiment [16], in [7], in experiment [17], in experiment [8] and in [9] was “inactive” each time. In addition, the Potency result in experiment [18] is “inactive”. In addition, the outcome in experiment [6], in experiment [10] and in [12] was inactive.

Regarding `CN(C)CC/C=C1/c2ccccc2COc2ccc(CC(=O)O)cc21`, the Potency result in experiment [13], in [14], in experiment [4], in [5], in experiment [15] and in experiment [16] was “inactive” in each case. The Potency result in experiment [8] and in [18] was “inactive” throughout. The outcome in experiment [10], in [11] and in experiment [20] was inactive.

With `CC(C)OC(=O)OCOP(=O)(CO[C@H](C)Cn1cnc2c(N)ncnc21)OCOC(=O)OC(C)C`, the Potency result in experiment [13], in [14], in experiment [2], in experiment [3], in [4] and in experiment [5] was “inactive” throughout. The Potency entry in [15], in experiment [16], in experiment [7], in experiment [17], in [8] and in [9] was “inactive” each time. Besides, the Potency entry in [18] is “inactive”. For the same molecule, the molecule was classed as inactive in [6], in experiment [10], in experiment [11] and in [20].

Take `CCCCCCCCCCCCCCCCCC#N`: the result in experiment [1], in experiment [6] and in experiment [10] was inactive. Moreover, the Potency entry in [14], in experiment [2], in experiment [3], in experiment [4], in experiment [5] and in experiment [15] was “inactive” throughout. Further, the Potency entry in [16], in experiment [7], in [17], in experiment [8], in experiment [9] and in experiment [18] was “inactive” in each case.

As for `CC(=O)O[C@@H]1CC2CCC1(C)C2(C)C` (some centres undefined), the Potency result in experiment [13], in experiment [14], in experiment [3], in experiment [4], in experiment [5] and in experiment [15] was “inactive” each time. For the same molecule, the Potency result in [7], in experiment [17], in [8], in experiment [9], in experiment [18] and in experiment [19] was “inactive” in each case. The molecule was called inactive in experiment [6], in [10], in [11] and in [20].

Turning to `CO[C@@]1(NC(=O)Cc2cccs2)C(=O)N2C(C(=O)O)=C(COC(N)=O)CS[C@@H]21`, the Potency entry in [13], in [14], in experiment [2], in [3], in experiment [4] and in [5] was “inactive” throughout. The Potency result in [16], in experiment [7], in [17], in experiment [8], in [9] and in experiment [18] was “inactive” throughout. Besides, the result in [6], in [10], in experiment [11], in experiment [12] and in [20] was inactive.

With `CCCC(CC)c1ccccc1` (centres undefined), the Potency result in [13], in [14], in experiment [3], in experiment [4], in experiment [5] and in experiment [7] was “inactive” each time. Moreover, the Potency result in [8], in experiment [9] and in [18] was “inactive” in each case. Further, the molecule was classed as inactive in experiment [6], in experiment [10], in experiment [11] and in [12].
